Screening results deposited in PubChem by National Center for Advancing Translational Sciences (NCATS).
Giardia killer = Giardia lamblia killing; Giardia lamblia trophozoite viability; activity change, % at 7.66 µM, hits read low; 0.15% of 340,000 active; AID 540267; in the data active = activity change below about -80%; inconclusive = between about -30% and that limit;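 also: parasites exposed to compound for two days anaerobically before the ATP read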
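Each well holds 100 Giardia trophozoites and compound. After two days (48 hrs) at 37 deg C in anaerobic conditions, ATP is quantified by luminescence.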
DT40 TDP1 CPT = DT40-hTDP1 cell growth loss with CPT; chicken DT40 Tdp1-/-;hTDP1 cells + 20 nM CPT, ATP luminescence, 48 h; Potency, µM (doses to about 46.2 µM), for the others: top-dose activity change, negative = growth inhibition, hits mostly inhibitors; 12% of 420,000 active; also: potency is read from the fitted curve at half-maximal effect; nearly all actives have a fitted effect of over 55% in size
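Chicken DT40 Tdp1-/- cells stably complemented with human TDP1 were seeded at 400 cells/well in medium containing 20 nM camptothecin, exposed to pin-transferred compounds, and grown at 37 °C for at least 48 hr. Viability was read as ATP luminescence.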
TDP1 cell noCPT = qHTS for Inhibitors of human tyrosyl-DNA phosphodiesterase 1 (TDP1): qHTS in cells in absence of CPT; AID 686978, 2013; Potency, µM (titrated, usually from 46.2 µM), for the others: at the highest dose activity change, negative = growth inhibition, hits mostly inhibitors; DT40 Tdp1-/- hTDP1 cells, no CPT, ATP luminescence, 48 h; 15% of 420,000 active; also: potency is read from the fitted curve at half-maximal effect; nearly all actives have a fitted effect of over 55% in size
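Chicken DT40 Tdp1-/- cells stably complemented with human TDP1 were seeded at 400 cells/well with DMSO in place of 20 nM camptothecin. After compound pinning, cells grew at least 48 hr at 37 °C; viability read by CellTiter-Glo luminescence.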
TDP1 block = inhibitors of human tyrosyl-DNA phosphodiesterase TDP1; Q9NUW8; recombinant TDP1, AlphaScreen DNA substrate cleavage; Potency, µM (top dose mostly 130 µM), for inactives: at the highest dose activity change, negative = inhibition, hits mostly inhibitors; 0.28% of 350,000 active; AID 485290; also: potency is read from the fitted curve at half-maximal effect; nearly all actives have a fitted effect of over 40% in size
Target sequence (Q9NUW8 whole entry, looked up): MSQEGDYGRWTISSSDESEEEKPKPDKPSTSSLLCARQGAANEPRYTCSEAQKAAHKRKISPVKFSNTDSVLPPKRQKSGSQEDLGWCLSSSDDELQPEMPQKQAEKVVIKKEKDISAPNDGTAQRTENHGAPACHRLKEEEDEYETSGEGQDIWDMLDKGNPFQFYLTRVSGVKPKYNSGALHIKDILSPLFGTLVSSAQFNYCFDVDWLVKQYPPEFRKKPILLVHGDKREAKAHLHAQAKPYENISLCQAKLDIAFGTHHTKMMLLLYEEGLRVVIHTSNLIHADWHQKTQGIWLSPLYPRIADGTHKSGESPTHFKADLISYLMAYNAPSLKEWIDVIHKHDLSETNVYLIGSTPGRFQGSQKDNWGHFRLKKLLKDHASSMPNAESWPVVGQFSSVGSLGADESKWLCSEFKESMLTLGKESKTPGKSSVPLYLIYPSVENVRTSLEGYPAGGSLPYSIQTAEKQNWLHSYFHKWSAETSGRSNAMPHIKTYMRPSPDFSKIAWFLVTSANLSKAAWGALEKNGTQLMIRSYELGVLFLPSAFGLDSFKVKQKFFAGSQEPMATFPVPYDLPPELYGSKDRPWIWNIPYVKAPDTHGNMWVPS
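Steps: enzyme plus compound, 15 min RT; add biotin/phosphotyrosine-FITC oligonucleotide (15 nM final), react 5 min; add donor/acceptor beads (10 ug/ml final), 10 min; read AlphaScreen. Tdp1 at 1 nM final.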
ELG1 repair inh = inhibitors of ELG1-dependent DNA repair in HEK293T cells | HEK293T ELG1-luciferase reporter, luminescence, 16 h; DNA damage induced by 5-fluorouridine | Potency, µM (titrated, usually from 46.1 µM), for inactives: at the top dose activity change, negative = inhibition, actives largely listed as inhibitors | 2.3% of 330,000 active; also: potency is read from the fitted curve at half-maximal effect; nearly all actives have a fitted effect of over 55% in size
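Overnight (16 hr) co-exposure of 2,000 cells/well to 5-fluorouridine and compound at 37 °C preceded detection. Luciferase was quantified via ONE-Glo luminescence; loss of signal denotes inhibition.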
IL1B secr inh = inflammasome signaling inhibition, IL-1 beta readout; AID 743279; THP-1 LPS/ATP IL-1B secretion, AlphaLISA, 16 h; active compounds read low; activity change, % at 57.5 µM; 4.7% of 360,000 active; in the data active = activity change below about -50%; inconclusive = mostly about -30% to -49%
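THP-1 cells pretreated 1 hr with compounds (up to 57.5 uM final), then stimulated with LPS (250 ng/mL final) plus ATP (1.25 mM final); secreted IL-1B measured by AlphaLISA after 16 hr, decreased signal indicating inhibition.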
Starred values were filed as active, the others as inactive; ? = inconclusive; · = no result shown; [ ] = remark or other dose. Hits are enriched below; roughly 19% of the tested compounds scored in any of these assays. Unless noted, calls follow the shape of the dose curve; as a rule, active = well fitted curve in the direction sought with a large enough effect; inconclusive = small, poorly fitted or top-dose-only effect, or another doubt; inactive = no such curve, though single readings can be large; an effect the other way counts as inactive or inconclusive. % is scaled to controls: 0 for no effect and ±100 for the full control effect.

SMILES | Giardia killer | DT40 TDP1 CPT | TDP1 cell noCPT | TDP1 block | ELG1 repair inh | IL1B secr inh
COc1ccc2c(c1)cc1c(=O)n(CC(=O)NCCCc3ccccc3)nc(C)n12 | · | -2% | -2% | 4% | · | ·
COc1ccc(OC)c(Nc2nc(-c3ccc(C)cc3)nc3ccccc23)c1 | · | ? | -28% | 9% | · | ·
Cc1ccc(S(=O)(=O)N(CC(=O)NCCSCc2ccco2)c2cc(C)ccc2C)cc1 | -3 | 16µM* | ? | · | · | -24
COc1cccc(CNC(=O)C2CCN(Cc3cc4ccccc4n3Cc3ccccc3)CC2)c1OC | · | ? | ? | 8% | · | ·
O=C(c1cccc(N2C(=O)C3CC=CCC3C2=O)c1)N1CCCc2ccccc21 (stereo not given) | -11 | ? | 1.5µM* | 9% | ? | 18
Cc1cc(C(=O)N/N=C/C=C/c2ccccc2)n[nH]1 | -11 | -5% | -9% | 3% | 18% | -23
Cc1cccc(Cn2c(NCC(C)O)nc3c2c(=O)n(C)c(=O)n3C)c1 (stereo not given) | 1 | 12µM* | 10µM* | 3% | 15µM* | -11
O=C(O)Cn1cc(/C=N/Nc2ccc([N+](=O)[O-])cn2)c2ccccc21 | 6 | 19% | -3% | · | 0% | 37
N#CC(C#N)=Cc1c(N2CCN(c3ccccc3)CC2)nc2ccccn2c1=O | -3 | -23% | -1% | · | ? | -1
CCOC(=O)C1CCN(C(=O)C(=O)Nc2ccc3nc4n(c(=O)c3c2)CCCCC4)CC1 | 0 | -10% | ? | · | 12% | -4
COCC1CCCCN1C(=O)c1ccc2oc(CCc3ccccc3)nc2c1 (stereo not given) | 7 | ? | ? | 2% | ? | 0
Clc1ccccc1C1CC(c2ccccc2)=Nc2ccccc2N1 (stereo not given) | -9 | ? | ? | 3% | -2% | ·
CCOCC(=O)N1CCN(c2ccccc2OC)CC1 | -9 | 1% | 12% | 0% | 12% | 11
CC(=O)Nc1ccc(NC(=O)c2oc3c(c2C)-c2nn(Cc4ccccc4Cl)cc2CC3)cc1 | · | 8.2µM* | 18µM* | 1% | · | ·
Nc1nc2nc(-c3ccccc3)cc(C(F)(F)F)c2s1 | -2 | ? | ? | 2% | ? | -73*
Cc1ccc(N(C(=O)c2snc(C(N)=O)c2N)C(C(=O)NC2CCCC2)c2ccco2)cc1 (stereo not given) | -15 | ? | ? | -1% | -37% | -7
O=C1C=C(c2ccc(Cl)c(C(F)(F)F)c2)C[C@@H](c2ccc(Cl)cc2)C1 | 1 | ? | ? | 0% | 9% | -22
C/C(Cn1nnc([N+](=O)[O-])n1)=N\NC(=O)c1ccc(Cl)c(Cl)c1 | -24 | 18µM* | 16µM* | 7% | -7% | 1
CCC1CCc2sc(C(=O)NCC3CCCO3)cc2C1 (stereo not given) | -21 | ? | 18µM* | 0% | ? | -17
O=C(NCCc1ccccc1)c1nn(-c2ccccc2Cl)nc1CO | · | 12µM* | 13µM* | 0% | · | ·
CCOc1ccc(NC(=O)c2c(NC(=O)c3ccccc3F)sc3c2CCC3)cc1 | · | -3% | -14% | -1%[12.3 µM] | · | ·
COc1cccc(/C=N/NC(=O)N/N=C/c2cccc(OC)c2O)c1O | -22 | ? | 3.7µM* | · | ? | -97*
COc1cccc(CNC(=O)c2cccn2-c2nnc(N3CCCC3)s2)c1 | · | ? | ? | 8% | · | ·
CC(C)C[C@H](NC(=O)CNC(=O)[C@H](Cc1ccc(O)cc1)NC(=O)[C@H](CO)NC(=O)[C@H](Cc1c[nH]c2ccccc12)NC(=O)[C@H](Cc1cnc[nH]1)NC(=O)[C@@H]1CCC(=O)N1)C(=O)N[C@@H](CCCN=C(N)N)C(=O)N1CCC[C@H]1C(=O)NCC(N)=O (stereo in doubt) | · | 0% | -4% | · | · | ·
CCc1ccc(-n2c(=O)c3c(C)c(C)sc3n(CC(=O)NCc3ccc(C)cc3)c2=O)cc1 | · | -3% | 2% | -2% | · | ·
SMILES | Giardia killer | DT40 TDP1 CPT | TDP1 cell noCPT | TDP1 block | ELG1 repair inh | IL1B secr inh
CCN(CC)c1ccc(/C=C2\SC(=O)N(C(C)C)C2=O)o1 | -7 | 0.92µM* | 2.1µM* | ? | ? | -99*
CC(C)CCN1C(=O)c2ccc(C(=O)Nc3ccccc3C(=O)O)cc2C1=O | -23 | -15% | 3% | · | 16% | 16
CC(C)CCNC(=O)C(c1ccc(O)cc1)N(Cc1cccs1)C(=O)C1COc2ccccc2O1 (stereo not given) | -15 | 23µM* | 16µM* | 0% | 21µM* | -73*
Cc1ccc(S(=O)(=O)N2CCC(=O)CC2)cc1 | -25 | -13% | 15% | 5% | -1% | 7
O=C(O)c1ccc(Cl)c(S(=O)(=O)N2CCCC2)c1 | 0 | 11% | 9% | 50µM* | -1% | 4
O=C(CCCCCn1c(SCc2ccncc2)nc2ccccc2c1=O)NCc1ccco1 | 6 | ? | ? | · | 18µM* | ?
O=C1NC(c2ccc3ccccc3c2)Nc2ccccc21 (stereo not given) | · | 16µM* | 6.5µM* | · | · | 51
CCOC(=O)c1c(C)n(-c2ccccc2)c2ccc(OC(=O)c3ccccc3NC(=O)C(C)(C)C)cc12 | · | ? | 12µM* | 2%[12.3 µM] | · | ·
COc1ccc(NC(=O)COc2ccccc2Cc2ccccc2)cc1S(N)(=O)=O | -2 | 21µM* | 15µM* | -8% | 6.5µM* | -6
COCCNC(=O)Cn1cc2c(n1)-c1c(oc(C(=O)N3CCCC3)c1C)CC2 | · | -23% | -2% | -8% | · | ·
O=C(c1cnn2c(C(F)(F)F)cc(-c3ccccc3)nc12)N1CCCc2ccccc21 | 4 | ? | -4% | 2% | 1% | 13
O=C(N[C@@H](Cc1ccccc1)C(=O)OCc1ccccc1)c1nc[nH]c1C(=O)N1CCc2ccccc2C1 | -19 | ? | ? | 11% | 14% | 30
Nc1c(N(CCC2=CCCCC2)C(=O)COc2ccc(F)cc2Cl)c(=O)[nH]c(=O)n1Cc1ccccc1 | -12 | 5.8µM* | 6.5µM* | · | · | -55*
O=C(COC(=O)C1CCC1)NCc1ccc(F)cc1 | -30 | -7% | 1% | · | 2% | 3
COc1ccccc1Nc1nc(N)nc(-c2oc3ccccc3c2C)n1 | 11 | 8.2µM* | ? | 2% | 11% | -19
O=C(Nc1cc(S(=O)(=O)N2CCOCC2)ccc1N1CCCC1)c1ccc(F)cc1 | 7 | 13µM* | ? | 5% | 15% | -22
CC(C)=CCC/C(C)=C/CNC(=O)C[C@H]1C[C@H](C(=O)N2CCCCC2)[C@@]2(CCc3ccccc3)c3[nH]c4cc(CCC(=O)N(C)C)ccc4c3CCN2C1=O | 0 | 10µM* | 8.2µM* | 1%[56.1 µM] | -11% | -68*
CC1=C(C(=O)Nc2ccc(Cl)cc2)C(c2ccccc2)n2ncc(C(=O)Nc3ccccc3)c2N1 (stereo not given) | · | 21µM* | 15µM* | 7% | · | ·
COc1ccc(CN2CCN(Cc3ccccc3C(F)(F)F)CC2)c(OC)c1 | -16 | ? | 16µM* | · | -8% | -10
